Source: the OligoGym collection
Also: reference of the scale not given here.

Each sequence was assayed against ZNF160 (assay: pooled miR-30 sensor sort-seq; sequence = guide strand). Settings: shRNA.
Work on TTCTATGTCTCTTCTGTCGCGT yielded a sensor-assay potency score (higher = more potent) of 0.15. With TCTATGTCTCTTCTGTCGCGTT the sensor-assay potency score (higher = more potent) was -0.213. Work on TAGGCTTGAACGAACACTGAAG yielded a sensor-assay potency score (higher = more potent) of -0.806. Sequence TATGTTTACATGATGTCTCTTG has a sensor-assay potency score (higher = more potent) of 0.273. With TTACCTATTACTCTCCTCCCAC the sensor-assay potency score (higher = more potent) was -0.496. TTCTGTACTGCTCTTCTCTTTT gave a sensor-assay potency score (higher = more potent) of -0.536. In the case of TTTCTTGCTATTTTCACACAGC, the sensor-assay potency score (higher = more potent) is reported as -0.0844. For TTGATCTCTTTTACCTTCTTTC, the sensor-assay potency score (higher = more potent) was -0.844. In the case of TGAATTTTGAGTGAAAACCTTG, the sensor-assay potency score (higher = more potent) is reported as -0.306. TTTTGAGTGAAGCTCTTGCCAC gave a sensor-assay potency score (higher = more potent) of -0.929. Sequence TGTCTTTCCAACACCACTGTGT has a sensor-assay potency score (higher = more potent) of 0.215. In the case of TAAACAACAGGTATTGCTCTTT, the sensor-assay potency score (higher = more potent) is reported as 0.3.

What follows are sequences tested against ZNF169 in the same assay as above. Settings: shRNA.
For TTCAACATTGTGTCTGACCCCC, the sensor-assay potency score (higher = more potent) was 0.288. TTTCTTAATGAGCTGTCGGGGC was tested, and the sensor-assay potency score (higher = more potent) was -0.62. TTCGTCGCCTTGCTCCAGCTGT gave a sensor-assay potency score (higher = more potent) of -0.551. With TAGCGCATATTGTCTGAGGAGC the sensor-assay potency score (higher = more potent) was -1.15. Work on TTTCACTAGAGCATCTTGGAGC yielded a sensor-assay potency score (higher = more potent) of -0.176. For TATTGTCTGAGGAGCTGCGAGC, the sensor-assay potency score (higher = more potent) was -1.19. Sequence TTTTTCACTAGAGCATCTTGGA has a sensor-assay potency score (higher = more potent) of 0.14. TAGAGCATCTTGGAGCTTCTAG showed a sensor-assay potency score (higher = more potent) of -0.619. For TTGATAAGGTCTGATCTCTGGC, the sensor-assay potency score (higher = more potent) was 0.151. Sequence TAAGGTGTGACTTCTGGCCAAG has a sensor-assay potency score (higher = more potent) of -0.969. Sequence TAGAAGGAGGGCTATCTTCTGG has a sensor-assay potency score (higher = more potent) of -0.694.
